Consider 18 molecules from PubChem BioAssay (NCATS).

Results filed as inconclusive are left out. A call without a number means that no potency is given here. The source made the active and inactive calls. Calls follow the shape of the dose curve; as a rule, active = well fitted inhibition curve with a large enough effect; inconclusive = small, poorly fitted or top-dose-only effect; inactive = flat fitted curve, though single readings scatter.

This test relates to MCC-26. Description: qHTS assay to identify novel small-molecules to repurpose for Merkel cell carcinoma treatment (AID 1296009). Also: nearly all actives have a fitted effect of over 60% in size. As to conditions: MCC and control cell lines, CellTiter-Glo viability, 72 h; series mostly up to 46 µM. The method in brief:
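Dose-response viability screen; 72 hr exposure at 37 degree celsius; CellTiter-Glo added, 10 min room temperature, luminescence read; RLUs scaled between no-cell and DMSO wells.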
For the molecule `CCOCC(O)COc1ccc(NC(=O)CC[S+](C)C)cc1` (stereo not drawn), the Potency result was “inactive”. Consider `COc1cc(NS(=O)(=O)c2ccc(N)cc2)nc(OC)n1`, for which the Potency result is “inactive”. Consider `O=C(N[C@H](CO)[C@H](O)c1ccc([N+](=O)[O-])cc1)C(Cl)Cl`, for which the Potency entry is “inactive”. As for `CCCc1cc(C(N)=S)ccn1`, the Potency result was “inactive”. For `O=C(O)c1cn(C2CC2)c2cc(N3CCNCC3)c(F)cc2c1=O`, the Potency result is “inactive”. For the molecule `O=C(O)CCn1c2c(c3ccccc31)C[C@H](NS(=O)(=O)c1ccc(F)cc1)CC2`, the Potency result was “inactive”. `Cc1noc(NS(=O)(=O)c2ccc(N)cc2)c1C`: the Potency entry is “inactive”. Take `O=C(O)CSCC(=O)NC1CCSC1=O` (stereo not drawn): the Potency entry was “inactive”. For the molecule `CO[C@@H]1[C@@H](OC(N)=O)[C@@H](O)[C@H](Oc2ccc3c(O)c(NC(=O)c4ccc(O)c(CC=C(C)C)c4)c(=O)oc3c2C)OC1(C)C`, the Potency entry was “inactive”.

On to `CCOc1cc(N)c(Cl)cc1C(=O)NCC1CN(Cc2ccc(F)cc2)CCO1` (stereo not drawn), for which the Potency entry was “inactive”. Regarding `C[C@@H](CN1CC(=O)NC(=O)C1)N1CC(=O)NC(=O)C1`, the Potency entry was “inactive”. With `OC(Cn1cncn1)(Cn1cncn1)c1ccc(F)cc1F`, the Potency result was “inactive”. On to `Clc1ccccc1CN1CCc2sccc2C1`, for which the Potency entry was “inactive”.

Take `Cc1cccc(N(C)C(=S)Oc2ccc3ccccc3c2)c1`: the Potency result is “inactive”. Turning to `COC(c1ccccc1)(c1ccccc1)[C@H](Oc1nc(C)cc(C)n1)C(=O)O`, the Potency entry is “inactive”. In the case of `CCc1cc(C(N)=S)ccn1`, the Potency entry is “inactive”. `COCCCOc1cc(C[C@@H](C[C@H](N)[C@@H](O)C[C@H](C(=O)NCC(C)(C)C(N)=O)C(C)C)C(C)C)ccc1OC`: the Potency entry is “inactive”. For `CC(C)OC(=O)C(C(=O)OC(C)C)=C1SC=CS1`, the Potency entry was “inactive”.
